Assay results published in PubChem BioAssay AID1159580 (chemical genetic matrix, 2015).
Values joined by “and” are separate entries in the source; they are usually repeats but may differ in a detail not shown here. Equal values may be shown once. Hit rate of the full screen: of about 5,500 compounds, about 2,000 (36%) were called active. Inconclusive results (about 18%) are left out. No stated cut-off is given here; in the data, active means normalized growth mostly below about 0.91 (no sharp cut-off); inconclusive means no clear call, values can overlap the other calls; inactive means mostly above about 0.92. Some of the results follow.

Assay: chemical genetic growth profiling, strain panel (AID 1159580);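 further: tested at 20 µM; growth read once vehicle control cultures reached saturation at 30 °C; 1 = growth at the plate median or of vehicle wells; lower values mean less growth of the strain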
Conditions: growth OD

Measured: normalized growth

CC[N+](CC)(CC)CCOc1cccc(OCC[N+](CC)(CC)CC)c1OCC[N+](CC)(CC)CC
inactive: S. cerevisiae deletion strains, locus YJR066W, strain TOR1, hits give low values 0.953 | S. cerevisiae deletion strains, locus YKL009W, strain mrt4, hits give low values 0.99 | S. cerevisiae deletion strains, locus YKL068W, hits give low values 1 | S. cerevisiae deletion strains, locus YKL085W, strain MDH1 (second series), hits give low values 1.02 | S. cerevisiae deletion strains, locus YKL085W, strain MDH1, hits give low values 1.02 | S. cerevisiae deletion strains, locus YKL160W, strain elf1, hits give low values 1.04 | S. cerevisiae deletion strains, locus YKR001C, strain vps1, hits give low values 1 | S. cerevisiae deletion strains, locus YKR026C, strain gcn3, hits give low values 1.01 | S. cerevisiae deletion strains, locus YKR091W, strain srl3, hits give low values 1.02 | S. cerevisiae deletion strains, locus YLL001W, strain dnm1, hits give low values 1.04 | S. cerevisiae deletion strains, locus YLL026W, hits give low values 1.01 | S. cerevisiae deletion strains, locus YLL041C, strain sdh2, hits give low values 1.01 | S. cerevisiae deletion strains, locus YLR027C, strain aat2, hits give low values 1.02 | S. cerevisiae deletion strains, locus YLR039C, strain RIC1, hits give low values 1.11 | S. cerevisiae deletion strains, locus YLR058C, strain SHM2, hits give low values 1.03 | S. cerevisiae deletion strains, locus YLR102C, strain apc9, hits give low values 1.01 | S. cerevisiae deletion strains, locus YLR113W, strain HOG1, hits give low values 0.977 | S. cerevisiae deletion strains, locus YLR221C, strain rsa3, hits give low values 1.02 | S. cerevisiae deletion strains, locus YLR258W, strain gsy2, hits give low values 1.01 | S. cerevisiae deletion strains, locus YLR262C, strain YPT6 (second series), hits give low values 1.05 | S. cerevisiae deletion strains, locus YLR262C, strain YPT6, hits give low values 1.07 | S. cerevisiae deletion strains, locus YLR268W, strain sec22, hits give low values 1.01 | S. cerevisiae deletion strains, locus YLR320W, strain mms22, hits give low values 1.03 | S. cerevisiae deletion strains, locus YLR330W, strain CHS5, hits give low values 1.01 | S. cerevisiae deletion strains, locus YLR342W, strain FKS1 (second series), hits give low values 0.996 | S. cerevisiae deletion strains, locus YLR342W, strain FKS1, hits give low values 1.02 | S. cerevisiae deletion strains, locus YLR357W, strain rsc2, hits give low values 1 | S. cerevisiae deletion strains, locus YLR370C, strain arc18, hits give low values 1.01 | S. cerevisiae deletion strains, locus YLR371W, strain rom2, hits give low values 1.01 | S. cerevisiae deletion strains, locus YLR384C, strain iki3, hits give low values 1.02 | S. cerevisiae deletion strains, locus YLR418C, strain cdc73, hits give low values 1.02 | S. cerevisiae deletion strains, locus YML016C, strain PPZ1, hits give low values 1.01 | S. cerevisiae deletion strains, locus YML032C, strain rad52, hits give low values 1 | S. cerevisiae deletion strains, locus YML120C, strain ndi1, hits give low values 1.03 | S. cerevisiae deletion strains, locus YML124C, strain tub3, hits give low values 1.01 | S. cerevisiae deletion strains, locus YMR058W, strain fet3, hits give low values 1.01 | S. cerevisiae deletion strains, locus YMR078C, strain ctf18, hits give low values 1.02 | S. cerevisiae deletion strains, locus YMR125W, strain sto1, hits give low values 1.01 | S. cerevisiae deletion strains, locus YMR129W, hits give low values 1.01 | S. cerevisiae deletion strains, locus YMR205C, strain PFK2, hits give low values 1.03 | S. cerevisiae deletion strains, locus YMR223W, strain ubp8, hits give low values 1.02 | S. cerevisiae deletion strains, locus YMR231W, strain pep5, hits give low values 1.01 | S. cerevisiae deletion strains, locus YMR263W, strain SAP30, hits give low values 0.995 | S. cerevisiae deletion strains, locus YMR307W, strain GAS1, hits give low values 1.02 | S. cerevisiae deletion strains, locus YNL067W, strain RPL9B, hits give low values 1.01 | S. cerevisiae deletion strains, locus YNL071W, strain lat1, hits give low values 1.01 | S. cerevisiae deletion strains, locus YNL128W, strain TEP1, hits give low values 1.02 | S. cerevisiae deletion strains, locus YNL153C, strain GIM3, hits give low values 1.01 | S. cerevisiae deletion strains, locus YNL175C, strain NOP13, hits give low values 0.987 | S. cerevisiae deletion strains, locus YNL183C, strain NPR1, hits give low values 0.969 | S. cerevisiae deletion strains, locus YNL197C, strain WHI3, hits give low values 0.987 | S. cerevisiae deletion strains, locus YNL209W, strain ssb2, hits give low values 1.02 | S. cerevisiae deletion strains, locus YNL224C, strain SQS1, hits give low values 0.997 | S. cerevisiae deletion strains, locus YNL233W, strain BNI4, hits give low values 1.02 | S. cerevisiae deletion strains, locus YNL248C, strain rpa49, hits give low values 1 | S. cerevisiae deletion strains, locus YNL250W, strain rad50, hits give low values 1.05 | S. cerevisiae deletion strains, locus YNL271C, strain bni1, hits give low values 1.01 | S. cerevisiae deletion strains, locus YNL298W, strain CLA4, hits give low values 1.01 | S. cerevisiae deletion strains, locus YNL307C, strain MCK1, hits give low values 1.02 | S. cerevisiae deletion strains, locus YNL322C, strain KRE1 (second series), hits give low values 1.02 | S. cerevisiae deletion strains, locus YNL322C, strain KRE1, hits give low values 1 and 1.01 | S. cerevisiae deletion strains, locus YNR049C, strain mso1, hits give low values 1.02 | S. cerevisiae deletion strains, locus YNR052C, strain pop2, hits give low values 1.02 | S. cerevisiae deletion strains, locus YOL006C, strain TOP1, hits give low values 1.04 | S. cerevisiae deletion strains, locus YOL012C, strain htz1 0.763 | S. cerevisiae deletion strains, locus YOL147C, strain pex11, hits give low values 1 | S. cerevisiae deletion strains, locus YOR001W, strain rrp6, hits give low values 1 | S. cerevisiae deletion strains, locus YOR061W, strain CKA2, hits give low values 1.01 | S. cerevisiae deletion strains, locus YOR069W, strain VPS5, hits give low values 1.01 | S. cerevisiae deletion strains, locus YOR070C, strain gyp1, hits give low values 1.02 | S. cerevisiae deletion strains, locus YOR080W, strain dia2, hits give low values 1.02 | S. cerevisiae deletion strains, locus YOR083W, strain WHI5 (second series), hits give low values 0.998 | S. cerevisiae deletion strains, locus YOR083W, strain WHI5, hits give low values 1.04 | S. cerevisiae deletion strains, locus YOR106W, strain vam3, hits give low values 1.02 | S. cerevisiae deletion strains, locus YOR136W, strain idh2, hits give low values 1 | S. cerevisiae deletion strains, locus YOR144C, strain elg1, hits give low values 1.01 | S. cerevisiae deletion strains, locus YOR184W, strain ser1, hits give low values 1.04 | S. cerevisiae deletion strains, locus YOR231W, strain MKK1, hits give low values 1 | S. cerevisiae deletion strains, locus YOR265W, strain rbl2, hits give low values 1.01 | S. cerevisiae deletion strains, locus YOR270C, strain vph1, hits give low values 1.04 | S. cerevisiae deletion strains, locus YOR290C, strain snf2, hits give low values 0.958 | S. cerevisiae deletion strains, locus YOR316C, strain cot1, hits give low values 1.02 | S. cerevisiae deletion strains, locus YPL051W, strain arl3, hits give low values 1.01 | S. cerevisiae deletion strains, locus YPL055C, strain LGE1, hits give low values 1.02 | S. cerevisiae deletion strains, locus YPL078C, strain atp4, hits give low values 1.02 | S. cerevisiae deletion strains, locus YPL106C, strain sse1, hits give low values 1.02 | S. cerevisiae deletion strains, locus YPL240C, strain hsp82, hits give low values 1 | S. cerevisiae deletion strains, locus YPL256C, strain CLN2, hits give low values 1.05 | S. cerevisiae deletion strains, locus YPR119W, strain clb2, hits give low values 1.02 | S. cerevisiae deletion strains, locus YPR141C, strain kar3, hits give low values 1.02 | S. cerevisiae deletion strains, locus YPR163C, strain tif3, hits give low values 1.02 | S. cerevisiae deletion strains, locus YPR167C, strain met16, hits give low values 1.02 | S. cerevisiae deletion strains, strain wtn01, hits give low values 0.996 | S. cerevisiae strains, strain wild type, hits give low values 1.01
